# In PubChem BioAssay:
# “And” between values parts separate entries of the source, which are not always exact repeats. Identical values can stand only once. For some of these results: Entries with a potency or affinity are not part of this list. The source made the active and inactive calls.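 Rule for the calls, unless noted: active = compounds whose cell count with miR-34 switched on is under 0.7 times the count with it off; inactive = the rest.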 Peptide text beside a SMILES is read from it.
# Experiments:
# [1] = hESC survival regulators, cell-based (AID 493140; call rule not given here;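 note: cells exposed to compounds for four days before counting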); settings: human embryonic stem cell survival screen; stronger effect = higher value
# [2] = liver-stage malaria parasite growth inhibition, primary screen, cell-based, HepG2, luciferase luminescence, HepG2 viability (AID 624349; in the data active = parasite load remaining mostly below about 12%, no sharp cut-off; inactive = mostly above about 10%;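 note: 100% = mean of DMSO negative control wells on the same plate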); settings: P. berghei liver stage in HepG2, luciferase luminescence, concentration not given here; parasite load remaining: stronger effect = lower value; viability: measured here: HepG2 viability without parasites
# [3] = target: 6-phosphogluconate dehydrogenase, decarboxylating (Homo sapiens) (UniProt P52209); test: 6PGD enzyme inhibitors, primary screen, biochemical, human, recombinant enzyme, NADPH absorbance (AID 1159550;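 active = at least 20% inhibition of 6-phosphogluconate dehydrogenase activity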); settings: recombinant 6PGD, NADPH absorbance 341 nm; at 10 µM; stronger effect = higher value
# Sequence of 6-phosphogluconate dehydrogenase, decarboxylating (Homo sapiens) (P52209 whole entry, looked up): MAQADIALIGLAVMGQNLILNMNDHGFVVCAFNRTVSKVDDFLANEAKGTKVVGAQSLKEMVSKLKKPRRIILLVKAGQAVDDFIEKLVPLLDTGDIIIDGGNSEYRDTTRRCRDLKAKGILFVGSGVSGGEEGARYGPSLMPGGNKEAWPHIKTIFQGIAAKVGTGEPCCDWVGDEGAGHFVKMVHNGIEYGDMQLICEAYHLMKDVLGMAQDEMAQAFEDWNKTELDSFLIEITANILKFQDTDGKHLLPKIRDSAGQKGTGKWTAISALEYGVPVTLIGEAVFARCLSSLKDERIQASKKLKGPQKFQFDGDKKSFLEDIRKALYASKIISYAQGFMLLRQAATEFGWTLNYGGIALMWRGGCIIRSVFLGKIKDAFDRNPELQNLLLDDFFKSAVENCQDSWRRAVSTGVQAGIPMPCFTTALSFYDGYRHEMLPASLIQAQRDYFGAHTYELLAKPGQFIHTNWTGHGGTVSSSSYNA
# [4] = differential killing of epithelial or mesenchymal cells, primary screen, imaging, PC-3E GFP, TEM4-18 mCherry, co-culture (AID 1345086;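 active = compounds killing one labelled cell type while sparing the other, by normalised counts and ratio limits, not self-fluorescent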;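 for all read-outs here: cells exposed to compound for 72 h before imaging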;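 for red/green cell ratio (normalised): normalised mesenchymal count divided by normalised epithelial count so high means epithelial killing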); settings: imaging cell counts, at 1 µM; for red/green cell ratio (normalised): actives lie on both sides, counts scaled to control wells, 1 = unselective
# [5] = sensitizers of A549 cells to miR-34 induction, primary screen, imaging, A549 dox-inducible miR-34, nuclei and caspase counts (AID 1347080); settings: A549 miR-34 inducible, Hoechst nuclei count, 48 h
# [6] = target: Mitogen-activated protein kinase 7 (Homo sapiens) (UniProt Q13164); test: ERK5 transactivation activators in reporter cells, primary screen, cell-based, HTS (AID 1508626;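 active = luciferase signal above three times the same-plate solvent-only control wells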;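 note: luciferase driven by Gal4-ERK5 fusion binding five Gal4 sites before minimal TATA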); settings: HeLa Gal4-ERK5 transactivation, 18 h, at 5 µM, stronger effect = higher value
# Sequence of Mitogen-activated protein kinase 7 (Homo sapiens) (Q13164 whole entry, looked up, the tested form may be a part): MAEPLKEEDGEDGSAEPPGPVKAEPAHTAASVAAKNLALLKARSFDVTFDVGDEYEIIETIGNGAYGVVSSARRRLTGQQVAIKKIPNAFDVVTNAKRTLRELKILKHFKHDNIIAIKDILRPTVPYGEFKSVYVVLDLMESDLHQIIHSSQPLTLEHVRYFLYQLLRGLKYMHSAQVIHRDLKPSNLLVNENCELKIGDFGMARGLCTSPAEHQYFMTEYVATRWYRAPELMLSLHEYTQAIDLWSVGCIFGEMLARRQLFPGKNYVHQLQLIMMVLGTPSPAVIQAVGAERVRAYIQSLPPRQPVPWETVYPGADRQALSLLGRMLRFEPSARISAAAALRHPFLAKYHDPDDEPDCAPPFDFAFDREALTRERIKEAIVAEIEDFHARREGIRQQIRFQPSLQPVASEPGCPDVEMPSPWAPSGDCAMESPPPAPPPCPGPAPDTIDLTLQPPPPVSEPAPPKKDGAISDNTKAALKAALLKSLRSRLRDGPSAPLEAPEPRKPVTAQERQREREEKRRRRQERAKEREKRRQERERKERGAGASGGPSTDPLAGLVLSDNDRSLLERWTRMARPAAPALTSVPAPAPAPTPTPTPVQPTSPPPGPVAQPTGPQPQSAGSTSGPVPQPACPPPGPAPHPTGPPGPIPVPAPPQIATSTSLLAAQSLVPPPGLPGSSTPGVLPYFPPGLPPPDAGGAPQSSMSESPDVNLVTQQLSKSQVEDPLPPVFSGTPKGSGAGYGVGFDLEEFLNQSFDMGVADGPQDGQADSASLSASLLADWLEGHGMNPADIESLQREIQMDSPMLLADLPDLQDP
# [7] = survival rescue of mitochondrial mutant cells in low glucose, primary screen, MELAS cybrids, Rieske KO mouse fibroblasts, CellTiter-Glo (AID 1508586;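 active = mean z-score across replicates of 1.96 or higher in either the MELAS or the Rieske mutant cell line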;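 note: z relative to plate mean and SD of compound and empty wells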)
# [8] = phospholipid biosynthesis inhibitors in animal cells, primary screen, cell-based, LOPAC library, screen 4 (AID 1347384; call rule not given here); settings: phospholipid biosynthesis inhibition screen, at 10 µM
# [9] = target: NAD(+) hydrolase SARM1 (Homo sapiens) (UniProt Q6SZW1); test: SARM1 TIR NADase inhibitors, cell lysate, NAD-Glo luminescence (AID 1508614;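 active = compound whose remaining NAD level is above about 45 nM, limit read from the data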;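 note: higher remaining NAD means stronger inhibition of SARM1 NADase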); settings: SAM-TIR HEK293T lysate NADase, at 1 µM, stronger effect = higher value
# Sequence of NAD(+) hydrolase SARM1 (Homo sapiens) (Q6SZW1 whole entry, looked up): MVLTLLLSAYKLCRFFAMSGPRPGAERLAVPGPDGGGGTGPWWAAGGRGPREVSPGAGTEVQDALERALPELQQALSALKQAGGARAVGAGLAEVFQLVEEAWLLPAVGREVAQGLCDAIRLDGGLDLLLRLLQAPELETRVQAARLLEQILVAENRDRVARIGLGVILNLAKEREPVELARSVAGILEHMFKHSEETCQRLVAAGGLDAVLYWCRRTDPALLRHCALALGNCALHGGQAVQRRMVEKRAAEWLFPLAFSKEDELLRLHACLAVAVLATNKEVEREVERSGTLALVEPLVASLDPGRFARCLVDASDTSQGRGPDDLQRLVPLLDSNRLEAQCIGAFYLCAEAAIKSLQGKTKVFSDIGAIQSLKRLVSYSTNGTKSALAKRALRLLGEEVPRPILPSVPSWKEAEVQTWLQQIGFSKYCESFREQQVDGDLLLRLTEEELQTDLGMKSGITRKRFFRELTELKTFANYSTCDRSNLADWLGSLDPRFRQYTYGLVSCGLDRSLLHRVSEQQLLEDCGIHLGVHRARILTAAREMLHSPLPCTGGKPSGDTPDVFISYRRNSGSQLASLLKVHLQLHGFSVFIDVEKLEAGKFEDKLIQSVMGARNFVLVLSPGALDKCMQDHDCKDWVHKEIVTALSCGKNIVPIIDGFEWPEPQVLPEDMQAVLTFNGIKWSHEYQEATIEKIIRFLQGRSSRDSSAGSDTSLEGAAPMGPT
# [10] = viability rescue of complex I mutant cybrids, primary screen, cell-based, galactose medium, ATP luminescence (AID 1645843;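 active = z-score of at least 1.8 in each of two replicates, scored against plate mean and spread of sample wells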;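 note: positive z means more ATP and so rescue of galactose-driven cybrid death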); settings: complex I mutant cybrid cells, 72 h, stronger effect = higher value
# [11] = circadian clock period modulators, cell-based, LOPAC library, luminescence reporter (AID 2774; call rule not given here;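 note: values are relative to mean of DMSO wells on each plate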); settings: circadian reporter cells, at 7 µM, actives lie on both sides
# [12] = polyglutamine-triggered caspase-3 activation inhibitors, cell-based (AID 1583); settings: polyglutamine-induced caspase-3 activation, cell assay; stronger effect = higher value;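 tested at 10 µM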
# [13] = suppressors of polyQ aggregation in yeast, 75Q-TubU reporter (AID 1593); settings: Yeast 75Q polyglutamine aggregation reporter
# [14] = rescue of polyQ-huntingtin neuronal dysfunction in worms, whole organism, C. elegans mechanosensory neurons, N-terminal huntingtin (AID 1599); settings: touch response, stronger effect = higher value
# [15] = inhibitors of mitochondrial cytochrome c release, biochemical, purified mitochondria (AID 1603); settings: stronger effect = lower value;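 note: mouse liver mitochondria challenged with calcium chloride; signal normalized to the plate average as 100%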
# [16] = inhibitors of polyQ protein aggregation (AID 1604); settings: polyglutamine-induced protein aggregation inhibition assay; stronger effect = higher value; tested at 2.5 µM
# [17] = enhancers of glutamate uptake in motor neurons, MN-1 cell line (AID 1612); settings: MN-1 motor neuron cells, stronger effect = higher value;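 note: tested at 1 µM final; 0% = mean of DMSO vehicle wells on each plate; positive means more glutamate uptake than control and negative means less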
# [18] = reducers of polyQ inclusions in PC12 cells, cell-based, NGF-treated PC12, GFPQ80 (AID 1614); settings: PC12 NGF-treated GFP-polyQ80 inclusion reduction;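 note: lower means fewer inclusions and 0 means no inclusions at all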
# [19] = suppressors of polyglutamine aggregation in yeast, 75Q-TubH (AID 1616); settings: S. cerevisiae 75Q-TubH polyglutamine aggregation suppression; stronger effect = higher value
# [20] = measured here: epithelial PC-3E GFP cell survival
# [21] = measured here: mesenchymal TEM4-18 mCherry cell survival
# [22] = stronger effect = lower value, cell number ratio, induced over uninduced
# [23] = measured here: relative caspase fold change +Dox/-Dox
# [24] = measured here: total cells with miR-34 induction, stronger effect = lower value
# [25] = measured here: total cells without miR-34 induction
# [26] = MELAS cybrid survival, CellTiter-Glo 48 h, stronger effect = higher value
# [27] = Rieske KO mouse fibroblast survival, CellTiter-Glo 72 h
smiles,measurement,setting,value
COc1ccc2cc1Oc1ccc(cc1)C[C@H]1c3cc(c(OC)cc3CCN1C)Oc1c(OC)c(OC)cc3c1[C@H](C2)N(C)CC3,survival,[1],1.58 (inactive)
same,parasite load remaining,[2],84.6% (inactive)
same,viability,[2],98.6%
same,inhibition,[3],19.5% (inactive)
same,red/green cell ratio (normalised),[4],0.86 (inactive)
same,normalised cell number,[4]; [20],1.08
same,normalised cell number,[4]; [21],0.93
same,fold change,[5]; [22],0.882 (inactive) and 1.13 (inactive)
same,fold change,[5]; [23],1.24 and 1.19
same,cell count,[5]; [24],7200 and 3450
same,cell count,[5]; [25],8160 and 3060
same,luciferase signal,[6],68 AU (inactive)
COc1cc(O)c2c(c1)C(=O)c1cc(C)cc(O)c1C2=O,inhibition,[3],36.5% (active)
same,red/green cell ratio (normalised),[4],1 (inactive)
same,normalised cell number,[4]; [20],1
same,normalised cell number,[4]; [21],1.01
same,fold change,[5]; [22],0.975 (inactive)
same,fold change,[5]; [23],0.792
same,cell count,[5]; [24],9920
same,cell count,[5]; [25],10200
same,z-score,[7]; [26],-0.364 (inactive)
same,z-score,[7]; [27],0.659
same,luciferase signal,[6],212 AU (inactive)
COc1cc(/C=C/C(=O)O)ccc1O,parasite load remaining,[2],186% (inactive)
same,viability,[2],69.3%
same,inhibition,[3],3.09% (inactive)
same,red/green cell ratio (normalised),[4],1.05 (inactive)
same,normalised cell number,[4]; [20],1
same,normalised cell number,[4]; [21],1.05
same,luciferase signal,[6],48 AU (inactive)
CCCc1nn(C)c2c(=O)[nH]c(-c3cc(S(=O)(=O)N4CCN(C)CC4)ccc3OCC)nc12,parasite load remaining,[2],94.8% (inactive) and 65.8% (inactive) and 48% (inactive)
same,viability,[2],89.3% and 101% and 108%
same,inhibition,[3],6.7% (inactive)
same,red/green cell ratio (normalised),[4],0.98 (inactive)
same,normalised cell number,[4]; [20],1.05
same,normalised cell number,[4]; [21],1.03
same,cell count,[5]; [24],10500 and 7310 and 9670
same,outcome,[8],inactive
same,z-score,[7]; [26],-0.38 (inactive) and -0.0288 (inactive) and 1.25 (inactive)
same,z-score,[7]; [27],-0.0156 and 0.388 and 1.37
same,remaining NAD,[9],10 nM (inactive)
same,luciferase signal,[6],60 AU (inactive)
same,z-score,[10],0.235 (inactive) and 0.33 (inactive)
O=C(O)/C=C/c1ccc(O)c(O)c1,period change,[11],0.055 h (inactive)
same,inhibition,[3],7.04% (inactive)
same,red/green cell ratio (normalised),[4],1.06 (inactive)
same,normalised cell number,[4]; [20],1
same,normalised cell number,[4]; [21],1.06
same,fold change,[5]; [22],0.967 (inactive) and 0.99 (inactive)
same,fold change,[5]; [23],2.48 and 1.11
same,cell count,[5]; [24],10100 and 5830
same,cell count,[5]; [25],10400 and 5890
same,outcome,[8],inactive
same,luciferase signal,[6],32 AU (inactive)
same,z-score,[10],-0.81 (inactive)
CC[C@H]1OC(=O)[C@H](C)[C@@H](O[C@H]2C[C@@](C)(OC)[C@@H](O)[C@H](C)O2)[C@H](C)[C@@H](O[C@@H]2O[C@H](C)C[C@H](N(C)C)[C@H]2O)[C@](C)(O)C[C@@H](C)/C(=N\OCOCCOC)[C@H](C)[C@@H](O)[C@]1(C)O,inhibition,[12],1.74%
same,score,[13],0.81
same,rescue above control,[14],1.9
same,cytochrome c release ratio,[15],0.93
same,inhibition of aggregation,[16],60.6%
same,glutamate uptake change,[17],2.1%
same,inclusion score,[18],2
same,aggregation suppression score,[19],0.306
same,parasite load remaining,[2],160% (inactive) and 51.6% (inactive)
same,viability,[2],87.6% and 99.8%
same,inhibition,[3],16.8% (inactive)
same,red/green cell ratio (normalised),[4],1 (inactive)
same,normalised cell number,[4]; [20],1.13
same,normalised cell number,[4]; [21],1.13
same,fold change,[5]; [22],0.869 (inactive)
same,fold change,[5]; [23],4.54
same,cell count,[5]; [24],10400
same,cell count,[5]; [25],12000
same,z-score,[7]; [26],-0.323 (inactive)
same,z-score,[7]; [27],-0.397
same,remaining NAD,[9],10 nM (inactive)
same,luciferase signal,[6],84 AU (inactive)
CC(=O)[C@@]1(O)CCC2C3CCC4=CC(=O)CC[C@]4(C)C3CC[C@@]21C (stereo partly drawn),inhibition,[3],7.07% (inactive)
same,red/green cell ratio (normalised),[4],0.98 (inactive)
same,normalised cell number,[4]; [20],0.94
same,normalised cell number,[4]; [21],0.92
same,fold change,[5]; [22],0.883 (inactive)
same,fold change,[5]; [23],0.857
same,cell count,[5]; [24],7810
same,cell count,[5]; [25],8840
CN(C)CCN(Cc1cccs1)c1ccccn1,inhibition,[12],23.7%
same,score,[13],1.21
same,rescue above control,[14],-13.2
same,cytochrome c release ratio,[15],0.66
same,inhibition of aggregation,[16],81.4%
same,glutamate uptake change,[17],-6.5%
same,inclusion score,[18],2
same,aggregation suppression score,[19],1.19
same,period change,[11],0.21 h (inactive)
same,survival,[1],13.8 (inactive)
same,inhibition,[3],15.9% (inactive)
same,red/green cell ratio (normalised),[4],1.12 (inactive)
same,normalised cell number,[4]; [20],1.1
same,normalised cell number,[4]; [21],1.22
same,fold change,[5]; [22],1.16 (inactive) and 0.855 (inactive) and 0.861 (inactive)
same,fold change,[5]; [23],0.908 and 1.23 and 2.97
same,cell count,[5]; [24],11200 and 8440 and 11600
same,cell count,[5]; [25],9630 and 9870 and 13500
same,outcome,[8],inactive
same,z-score,[7]; [26],0.365 (inactive)
same,z-score,[7]; [27],-0.164
same,remaining NAD,[9],10 nM (inactive)
same,luciferase signal,[6],36 AU (inactive)
same,z-score,[10],0.215 (inactive)
CC1=C(/C=C/C(C)=C/C=C/C(C)=C/C=C/C=C(C)/C=C/C=C(C)/C=C/C2=C(C)CCCC2(C)C)C(C)(C)CCC1,inhibition,[12],-13.5%
same,score,[13],1.3
same,rescue above control,[14],-6.44
same,cytochrome c release ratio,[15],0.86
same,inhibition of aggregation,[16],42.6%
same,glutamate uptake change,[17],-16.2%
same,inclusion score,[18],2.5
same,aggregation suppression score,[19],0.881
same,parasite load remaining,[2],58% (inactive)
same,viability,[2],103%
same,inhibition,[3],2.51% (inactive)
same,red/green cell ratio (normalised),[4],0.84 (inactive)
same,normalised cell number,[4]; [20],1.16
same,normalised cell number,[4]; [21],0.98
same,fold change,[5]; [22],0.908 (inactive)
same,fold change,[5]; [23],1.03
same,cell count,[5]; [24],11100
same,cell count,[5]; [25],12200
same,remaining NAD,[9],10 nM (inactive)
same,luciferase signal,[6],36 AU (inactive)
CC(=O)N[C@@H](CC(=O)O)C(=O)N[C@@H](CCC(=O)O)C(=O)O (Ac-Asp-Glu-OH),inhibition,[12],12.9%
same,score,[13],1.12
same,rescue above control,[14],7.68
same,cytochrome c release ratio,[15],1.15
same,inhibition of aggregation,[16],1.96%
same,glutamate uptake change,[17],0%
same,inclusion score,[18],2
same,aggregation suppression score,[19],1.06
same,survival,[1],16.7 (inactive)
same,inhibition,[3],-7.58% (inactive)
same,red/green cell ratio (normalised),[4],0.86 (inactive)
same,normalised cell number,[4]; [20],1.17
same,normalised cell number,[4]; [21],1.01
same,fold change,[5]; [22],0.963 (inactive)
same,fold change,[5]; [23],0.542
same,cell count,[5]; [24],8810
same,cell count,[5]; [25],9150
same,z-score,[10],-0.67 (inactive)
O=C(/C=C/c1ccc(O)c(O)c1)OCCc1ccccc1,period change,[11],0.335 h (inactive)
same,inhibition,[3],14% (inactive)
same,red/green cell ratio (normalised),[4],0.72 (inactive)
same,normalised cell number,[4]; [20],1.3
same,normalised cell number,[4]; [21],0.94
same,fold change,[5]; [22],1.03 (inactive) and 1.01 (inactive) and 1.12 (inactive)
same,outcome,[8],inactive
same,luciferase signal,[6],56 AU (inactive)
same,z-score,[10],-1.37 (inactive) and -0.615 (inactive)
COc1cc(S(C)=O)ccc1-c1nc2ncccc2[nH]1 (stereo not drawn),inhibition,[12],23%
same,score,[13],1.52
same,rescue above control,[14],8.66
same,cytochrome c release ratio,[15],0.94
same,inhibition of aggregation,[16],3.24%
same,glutamate uptake change,[17],3.5%
same,inclusion score,[18],2
same,aggregation suppression score,[19],1.25
same,survival,[1],5.5 (inactive)
same,parasite load remaining,[2],107% (inactive)
same,viability,[2],101%
same,inhibition,[3],14% (inactive)
same,red/green cell ratio (normalised),[4],1.07 (inactive)
same,normalised cell number,[4]; [20],0.84
same,normalised cell number,[4]; [21],0.9
same,fold change,[5]; [22],0.851 (inactive)
same,fold change,[5]; [23],1.41
same,cell count,[5]; [24],7350
same,cell count,[5]; [25],8630
same,z-score,[7]; [26],-0.22 (inactive)
same,z-score,[7]; [27],0.17
same,luciferase signal,[6],48 AU (inactive)
